In PubChem BioAssay:
A number with no mark means an inactive call.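 How the source made its calls: active means viability loss from added drug above about 55%, and viability with drug at most 40%, in both replicates (limit read from the data, passing the limit was not always enough); inconclusive means both conditions met in only one replicate; inactive means neither replicate meets both conditions.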

Test: MRP1 drug-resistance reversers in H69AR cells – cell-based, doxorubicin co-treatment, pilot screen (AID 601)
Conditions: H69AR cells + 2 uM doxorubicin, CellTiter-Glo, 72 h; at 10 µM; active compounds read high

Q: For `Cn1c(-c2ccccc2)cnc1SCc1nc2ccccc2c(=O)[nH]1`, which differential viability (reversal) is on record?
A: 18.1%

Q: Which differential viability (reversal) does the source give for `COc1ccc(N2C(=O)C(Cl)=C(N3CCCC3)C2=O)cc1` here?
A: 9.9%

Q: For `Cc1ccc(-n2c(N)c(C(N)=O)sc2=S)cc1`, which differential viability (reversal) is on record?
A: -0.38%

Q: For `O=C(Nc1ccc(N2CCOCC2)c(Cl)c1)c1ccc(Br)o1`, which differential viability (reversal) is on record?
A: -12.4%

Q: Which differential viability (reversal) does the source give for `NS(=O)(=O)c1ccc(CCNC(=O)c2cccnc2)cc1` here?
A: 3.81%

Q: With `C[N+](C)(C)CCOP(=O)([O-])OC[C@H](O)CO` as the compound, how does the differential viability (reversal) read?
A: 0.95%

Q: For `Cn1c(=O)[nH]c(=O)c2c1nc(N1CCc3ccccc3C1)n2CCSc1nc2ccccc2s1`, which differential viability (reversal) is on record?
A: 1.51%

Q: For `CCOC(=O)c1ccc(COC(=O)c2cc3ccccc3oc2=O)o1`, which differential viability (reversal) is on record?
A: 20.8%

Q: Which differential viability (reversal) does the source give for `CCc1c(C)c2ccc(OCC(=O)OC)cc2oc1=O` here?
A: -2.49%

Q: With `Cc1c(NC(=O)C(C)Oc2ncnc3ccccc23)c(=O)n(-c2ccccc2)n1C` (centres undefined) as the compound, how does the differential viability (reversal) read?
A: 7.01%

Q: For `COc1nc(OC)nc(N2CCC(C(=O)NCc3cccs3)CC2)n1`, which differential viability (reversal) is on record?
A: -1.4%

Q: For `CCCCOc1ccccc1C1C(C(N)=O)=C(C)Nc2nnnn21` (centres undefined), which differential viability (reversal) is on record?
A: 6.69%

Q: With `O=C(NCCCN1CCN(Cc2ccccc2)CC1)C1CCN(c2nnc(-n3cccc3)s2)CC1` as the compound, how does the differential viability (reversal) read?
A: 4.26%

Q: For `CCN(CC)CCCNC1CCS(=O)(=O)C1` (centres undefined), which differential viability (reversal) is on record?
A: 4.3%

Q: With `N#CC1=C(N)N2C(=C(C#N)C13CCCCC3)SC1CCCCC12O` (centres undefined) as the compound, how does the differential viability (reversal) read?
A: 6.71%

Q: Which differential viability (reversal) does the source give for `COc1ccccc1CNC(=O)C(C)NS(=O)(=O)c1ccccc1` (centres undefined) here?
A: -11%

Q: For `O=C(CSc1ccc(-c2ccccc2)nn1)N1CCOCC1`, which differential viability (reversal) is on record?
A: 13.2%

Q: For `Cc1oc2cc3c(C(=O)OCCN(C)C)c(C)oc3cc2c1C(=O)OCCN(C)C`, which differential viability (reversal) is on record?
A: -16.8%

Q: For `CCOc1cc(C2Nc3ccccc3C(=O)N2c2ccccc2OC)ccc1O` (centres undefined), which differential viability (reversal) is on record?
A: 0.125%

Q: For `O=C(c1cccc2c1C(=O)N(Cc1cccnc1)C2)N1CCN(c2ccccc2)CC1`, which differential viability (reversal) is on record?
A: 3.83%

Q: Which differential viability (reversal) does the source give for `O=C(CSc1oc(-c2ccco2)nc1S(=O)(=O)c1ccccc1)NCC1CCCO1` (centres undefined) here?
A: 5.96%

Q: For `Nc1cc(=O)[nH]c(SCC(=O)Nc2ccc(Br)cc2)n1`, which differential viability (reversal) is on record?
A: 4.49%

Q: With `CC1(C)S[C@@H]2[C@H](NC(=O)[C@H](N)c3ccccc3)C(=O)N2[C@H]1C(=O)O` as the compound, how does the differential viability (reversal) read?
A: 15.6%

Q: For `CC(=O)Nc1nc(C)c(-c2csc(Nc3ccc(O)cc3)n2)s1`, which differential viability (reversal) is on record?
A: -5.39%

Q: With `O=C(CCn1c(=O)oc2ccccc21)N1CCCCCC1` as the compound, how does the differential viability (reversal) read?
A: 5.09%

Q: Which differential viability (reversal) does the source give for `O=C(O)CCN(CCC(=O)O)c1nnc(SCc2ccccc2)s1` here?
A: 7.11%

Q: For `CC(=O)OCC(=O)[C@@]12OC(C)(C)O[C@@H]1C[C@H]1[C@@H]3C[C@H](F)C4=CC(=O)C=C[C@]4(C)[C@@]3(F)[C@@H](O)C[C@@]12C`, which differential viability (reversal) is on record?
A: 2.31%

Q: With `COC(=O)CCC(=O)CN` as the compound, how does the differential viability (reversal) read?
A: -4.23%

Q: Which differential viability (reversal) does the source give for `C=CCN=C1SCC(=O)N1S(=O)(=O)c1ccc(C)cc1` here?
A: 13.6%

Q: With `O=C1c2ccccc2C(=O)N1CCN1CCCCC1` as the compound, how does the differential viability (reversal) read?
A: 4.01%

Q: Which differential viability (reversal) does the source give for `CN(C)c1ccc(NC(=O)Nc2cccc(Cl)c2)cc1` here?
A: 3.98%

Q: Which differential viability (reversal) does the source give for `COC(=O)[C@H](C)NC(=O)Nc1cccc(C(F)(F)F)c1` here?
A: -5.75%

Q: With `Cc1c(C=NCCOCc2ccccc2)cnn1C` as the compound, how does the differential viability (reversal) read?
A: 14%

Q: With `COC(=O)c1cccc(Nc2cc(C)nc(-c3ccccc3O)n2)c1` as the compound, how does the differential viability (reversal) read?
A: -6.26%

Q: Which differential viability (reversal) does the source give for `CCN(CC)C(=O)c1ccc(O)c(OC)c1` here?
A: 0.23%

Q: Which differential viability (reversal) does the source give for `CC(C)CN(CC(C)C)c1nc(N)c(C#N)c(CC#N)c1C#N` here?
A: 13.6%

Q: Which differential viability (reversal) does the source give for `c1cnc(NCCNc2ncccn2)nc1` here?
A: 10.7%

Q: For `C=CCn1c(SCC#N)nc2c(c1=O)C(C)(C)Cc1ccccc1-2`, which differential viability (reversal) is on record?
A: -6.17%

Q: With `COc1cc(NS(=O)(=O)c2ccc(N)cc2)ncn1` as the compound, how does the differential viability (reversal) read?
A: 27%
